Laboratory results taken from article PMC7862700, “An all-to-all approach to the identification of sequence-specific readers for epigenetic DNA modifications on cytosine”.

What was measured:
Assay in all cases: DAPPL (digital affinity profiling via proximity ligation, sequencing); 10 mM Tris-HCl pH 7.5, 50 mM NaCl, 1 mM DTT, 4% glycerol, room temperature, 30 min; GST-TFs on glutathione beads, 16-mer random dsDNA library, 0.1% formaldehyde crosslink after washing; high values mean tight binding
FLI1 = target: T1, FLI1 (Homo sapiens, UniProt Q01543 1-452); details: protein: recombinant; tags: N-terminal GST; dsDNA, one strand shown
T1 sequence: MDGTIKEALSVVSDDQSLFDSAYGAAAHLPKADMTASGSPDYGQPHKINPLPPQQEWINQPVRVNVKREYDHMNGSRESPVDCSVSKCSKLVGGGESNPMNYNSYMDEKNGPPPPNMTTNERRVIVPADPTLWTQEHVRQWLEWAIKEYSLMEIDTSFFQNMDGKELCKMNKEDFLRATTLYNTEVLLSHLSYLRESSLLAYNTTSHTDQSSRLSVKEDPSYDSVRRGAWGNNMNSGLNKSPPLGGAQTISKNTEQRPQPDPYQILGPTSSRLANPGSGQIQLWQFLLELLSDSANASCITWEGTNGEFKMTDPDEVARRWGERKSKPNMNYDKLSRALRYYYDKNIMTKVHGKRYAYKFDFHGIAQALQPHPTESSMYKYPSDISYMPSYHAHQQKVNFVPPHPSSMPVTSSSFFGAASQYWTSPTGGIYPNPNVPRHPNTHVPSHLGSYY
Outline: (§1)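 GST fusions of human transcription factors were expressed in yeast and captured with glutathione beads. Once given DNA barcodes and pooled alongside a tag-only sample, they were incubated for 30 min at room temperature with 200 nmole of a random double-stranded 16-mer DNA library in Tris/NaCl/DTT/glycerol buffer, then washed, crosslinked (0.1% formaldehyde), proximity-ligated, PCR-amplified and sequenced on an Illumina NextSeq500. The binding signal of each hexamer is its read frequency for a factor divided by its frequency for the tag-only sample.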

ELK1 = target: T2, ELK1 (Homo sapiens, UniProt P19419 1-428); details: protein: recombinant; tags: N-terminal GST; dsDNA, one strand shown
T2 sequence: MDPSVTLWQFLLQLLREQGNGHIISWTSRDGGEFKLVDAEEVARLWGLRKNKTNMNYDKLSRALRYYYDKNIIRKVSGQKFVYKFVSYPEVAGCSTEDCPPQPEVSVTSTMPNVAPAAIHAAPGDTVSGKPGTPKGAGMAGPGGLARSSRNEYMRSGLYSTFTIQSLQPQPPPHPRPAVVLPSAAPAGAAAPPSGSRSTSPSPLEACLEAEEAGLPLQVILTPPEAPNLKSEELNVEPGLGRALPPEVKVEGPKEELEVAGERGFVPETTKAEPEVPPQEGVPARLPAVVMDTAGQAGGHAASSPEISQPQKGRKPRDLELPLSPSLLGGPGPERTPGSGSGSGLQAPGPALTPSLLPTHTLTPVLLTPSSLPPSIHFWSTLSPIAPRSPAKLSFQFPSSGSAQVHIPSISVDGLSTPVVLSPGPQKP
Outline: as §1

GABPA = target: T3, GABPA (Homo sapiens, UniProt Q06546 1-454); details: protein: recombinant; tags: N-terminal GST; dsDNA, one strand shown
T3 sequence: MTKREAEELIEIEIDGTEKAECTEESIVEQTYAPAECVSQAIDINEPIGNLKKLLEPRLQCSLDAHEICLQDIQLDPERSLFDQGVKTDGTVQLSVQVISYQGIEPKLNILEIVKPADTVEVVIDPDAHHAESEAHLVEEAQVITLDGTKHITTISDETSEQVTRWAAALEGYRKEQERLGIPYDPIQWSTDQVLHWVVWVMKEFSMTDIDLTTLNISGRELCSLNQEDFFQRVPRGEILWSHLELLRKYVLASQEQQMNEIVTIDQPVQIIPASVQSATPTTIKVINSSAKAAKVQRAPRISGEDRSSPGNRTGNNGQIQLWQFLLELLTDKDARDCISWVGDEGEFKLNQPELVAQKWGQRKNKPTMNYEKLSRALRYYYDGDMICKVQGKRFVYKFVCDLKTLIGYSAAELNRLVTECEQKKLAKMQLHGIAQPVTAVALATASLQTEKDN
Outline: as §1

ERG = target: T4, ERG (Homo sapiens, UniProt P11308 1-479); details: protein: recombinant; tags: N-terminal GST; dsDNA, one strand shown
T4 sequence: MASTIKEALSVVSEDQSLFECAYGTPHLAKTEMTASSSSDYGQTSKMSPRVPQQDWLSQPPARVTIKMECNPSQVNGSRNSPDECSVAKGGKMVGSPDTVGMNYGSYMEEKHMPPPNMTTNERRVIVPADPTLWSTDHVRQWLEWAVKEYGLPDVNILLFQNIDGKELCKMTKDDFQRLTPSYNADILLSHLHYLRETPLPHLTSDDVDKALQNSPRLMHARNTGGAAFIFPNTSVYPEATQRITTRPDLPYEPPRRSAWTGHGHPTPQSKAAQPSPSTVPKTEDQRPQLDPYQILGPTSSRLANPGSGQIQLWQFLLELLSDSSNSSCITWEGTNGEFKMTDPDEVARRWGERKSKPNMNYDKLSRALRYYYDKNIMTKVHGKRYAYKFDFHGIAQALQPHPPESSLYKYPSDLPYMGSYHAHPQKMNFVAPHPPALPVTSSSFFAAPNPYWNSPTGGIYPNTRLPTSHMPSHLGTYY
Outline: as §1

ELF1 = ELF1 (Homo sapiens, UniProt P32519 1-619); details: protein: recombinant; tags: N-terminal GST; dsDNA, one strand shown
Outline: as §1

EHF = target: T5, EHF (Homo sapiens, UniProt Q9NZC4 1-300); details: protein: recombinant; tags: N-terminal GST; dsDNA, one strand shown
T5 sequence: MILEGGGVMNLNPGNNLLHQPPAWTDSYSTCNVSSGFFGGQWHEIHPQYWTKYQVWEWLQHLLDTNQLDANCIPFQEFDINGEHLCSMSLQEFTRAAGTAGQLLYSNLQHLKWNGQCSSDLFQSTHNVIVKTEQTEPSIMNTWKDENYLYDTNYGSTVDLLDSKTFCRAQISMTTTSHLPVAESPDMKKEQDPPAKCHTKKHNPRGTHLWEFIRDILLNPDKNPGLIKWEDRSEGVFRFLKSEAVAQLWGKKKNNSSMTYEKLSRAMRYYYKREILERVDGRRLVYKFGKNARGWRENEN
Outline: as §1

SPI1 = SPI1 (Homo sapiens, UniProt P17947 1-270); details: protein: recombinant; tags: N-terminal GST; dsDNA, one strand shown
Outline: as §1

SPIB = SPIB (Homo sapiens, UniProt Q01892 1-262); details: protein: recombinant; tags: N-terminal GST; dsDNA, one strand shown
Outline: as §1

ELK3 = target: T6, ELK3 (Homo sapiens, UniProt P41970 1-407); details: protein: recombinant; tags: N-terminal GST; dsDNA, one strand shown
T6 sequence: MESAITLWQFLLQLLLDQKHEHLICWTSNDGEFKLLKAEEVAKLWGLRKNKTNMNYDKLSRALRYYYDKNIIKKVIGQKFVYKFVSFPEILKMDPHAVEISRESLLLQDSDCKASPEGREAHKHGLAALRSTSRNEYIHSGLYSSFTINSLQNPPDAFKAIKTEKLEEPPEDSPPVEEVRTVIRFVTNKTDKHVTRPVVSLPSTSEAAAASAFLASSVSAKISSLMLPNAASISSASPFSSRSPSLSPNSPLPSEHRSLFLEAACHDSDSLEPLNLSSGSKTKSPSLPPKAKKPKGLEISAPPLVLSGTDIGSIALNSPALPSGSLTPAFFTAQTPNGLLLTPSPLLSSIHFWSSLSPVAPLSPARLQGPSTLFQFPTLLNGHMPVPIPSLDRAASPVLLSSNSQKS
Outline: as §1

FEV = target: T7, FEV (Homo sapiens, UniProt Q99581 1-238); details: protein: recombinant; tags: N-terminal GST; dsDNA, one strand shown
T7 sequence: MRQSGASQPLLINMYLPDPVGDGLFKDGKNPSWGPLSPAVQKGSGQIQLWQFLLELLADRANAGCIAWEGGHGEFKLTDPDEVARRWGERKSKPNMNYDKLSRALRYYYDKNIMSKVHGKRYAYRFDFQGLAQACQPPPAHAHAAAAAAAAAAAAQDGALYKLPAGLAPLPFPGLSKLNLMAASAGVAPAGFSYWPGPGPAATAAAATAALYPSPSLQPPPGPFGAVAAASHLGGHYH
Outline: as §1

ETV5 = ETV5 (Homo sapiens, UniProt P41161 1-510); details: protein: recombinant; tags: N-terminal GST; dsDNA, one strand shown
Outline: as §1

HSF1 = HSF1 (Homo sapiens, UniProt Q00613 1-529); details: protein: recombinant; tags: N-terminal GST; chain copies: 3; dsDNA, one strand shown
Outline: as §1

SPIC = target: T8, SPIC (Homo sapiens, UniProt Q8N5J4 1-248); details: protein: recombinant; tags: N-terminal GST; dsDNA, one strand shown
T8 sequence: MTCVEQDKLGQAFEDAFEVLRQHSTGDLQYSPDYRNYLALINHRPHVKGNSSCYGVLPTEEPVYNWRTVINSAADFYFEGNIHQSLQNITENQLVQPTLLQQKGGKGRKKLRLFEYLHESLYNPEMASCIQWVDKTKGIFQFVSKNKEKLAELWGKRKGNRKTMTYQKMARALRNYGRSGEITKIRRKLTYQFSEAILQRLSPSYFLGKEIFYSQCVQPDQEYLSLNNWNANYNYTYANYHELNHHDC
Outline: as §1

ELF4 = ELF4 (Homo sapiens, UniProt Q99607 1-663); details: protein: recombinant; tags: N-terminal GST; dsDNA, one strand shown
Outline: as §1

ELK4 = target: T9, ELK4 (Homo sapiens, UniProt P28324-2 1-405); details: protein: recombinant; tags: N-terminal GST; dsDNA, one strand shown
T9 sequence: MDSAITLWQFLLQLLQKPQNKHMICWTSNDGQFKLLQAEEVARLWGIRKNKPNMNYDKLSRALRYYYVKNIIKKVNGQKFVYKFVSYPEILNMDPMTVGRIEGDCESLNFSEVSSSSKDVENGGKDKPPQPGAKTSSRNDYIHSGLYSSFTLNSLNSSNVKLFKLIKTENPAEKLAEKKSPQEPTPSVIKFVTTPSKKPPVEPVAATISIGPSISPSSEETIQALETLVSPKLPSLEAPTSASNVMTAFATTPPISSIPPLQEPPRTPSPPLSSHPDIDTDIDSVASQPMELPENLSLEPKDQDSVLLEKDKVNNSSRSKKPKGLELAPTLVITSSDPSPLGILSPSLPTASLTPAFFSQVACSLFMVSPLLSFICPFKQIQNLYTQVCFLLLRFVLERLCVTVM
Outline: as §1

ETV2 = target: T10, ETV2 (Homo sapiens, UniProt O00321 1-342); details: protein: recombinant; tags: N-terminal GST; dsDNA, one strand shown
T10 sequence: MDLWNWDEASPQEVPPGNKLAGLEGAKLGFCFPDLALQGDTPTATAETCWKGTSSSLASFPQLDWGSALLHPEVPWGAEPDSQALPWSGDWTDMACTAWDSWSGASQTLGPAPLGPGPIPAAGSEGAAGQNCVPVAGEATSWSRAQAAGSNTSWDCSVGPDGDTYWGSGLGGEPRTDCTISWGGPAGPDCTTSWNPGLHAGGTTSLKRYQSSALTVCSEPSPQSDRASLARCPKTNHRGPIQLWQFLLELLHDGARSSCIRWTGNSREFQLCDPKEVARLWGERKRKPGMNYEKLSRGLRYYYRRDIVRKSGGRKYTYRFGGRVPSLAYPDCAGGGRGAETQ
Outline: as §1

ELF3 = target: T11, ELF3 (Homo sapiens, UniProt P78545 1-371); details: protein: recombinant; tags: N-terminal GST; dsDNA, one strand shown
T11 sequence: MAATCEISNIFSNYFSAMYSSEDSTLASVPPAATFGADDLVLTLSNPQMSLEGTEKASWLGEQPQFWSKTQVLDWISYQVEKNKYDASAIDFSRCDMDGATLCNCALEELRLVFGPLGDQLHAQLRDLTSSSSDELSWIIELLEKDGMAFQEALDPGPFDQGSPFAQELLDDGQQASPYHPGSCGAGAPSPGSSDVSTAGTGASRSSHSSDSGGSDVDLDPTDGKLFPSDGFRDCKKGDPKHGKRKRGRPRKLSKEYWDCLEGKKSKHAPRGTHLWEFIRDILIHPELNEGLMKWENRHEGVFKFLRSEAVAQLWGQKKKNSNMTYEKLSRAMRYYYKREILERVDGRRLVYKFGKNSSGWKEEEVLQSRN
Outline: as §1

CRX = CRX (Homo sapiens, UniProt O43186 1-299); details: protein: recombinant; tags: N-terminal GST; dsDNA, one strand shown
Outline: as §1

ETV1 = ETV1 (Homo sapiens, UniProt P50549 1-477); details: protein: recombinant; tags: N-terminal GST; dsDNA, one strand shown
Outline: as §1

ETV1, sequence (P50549 whole entry): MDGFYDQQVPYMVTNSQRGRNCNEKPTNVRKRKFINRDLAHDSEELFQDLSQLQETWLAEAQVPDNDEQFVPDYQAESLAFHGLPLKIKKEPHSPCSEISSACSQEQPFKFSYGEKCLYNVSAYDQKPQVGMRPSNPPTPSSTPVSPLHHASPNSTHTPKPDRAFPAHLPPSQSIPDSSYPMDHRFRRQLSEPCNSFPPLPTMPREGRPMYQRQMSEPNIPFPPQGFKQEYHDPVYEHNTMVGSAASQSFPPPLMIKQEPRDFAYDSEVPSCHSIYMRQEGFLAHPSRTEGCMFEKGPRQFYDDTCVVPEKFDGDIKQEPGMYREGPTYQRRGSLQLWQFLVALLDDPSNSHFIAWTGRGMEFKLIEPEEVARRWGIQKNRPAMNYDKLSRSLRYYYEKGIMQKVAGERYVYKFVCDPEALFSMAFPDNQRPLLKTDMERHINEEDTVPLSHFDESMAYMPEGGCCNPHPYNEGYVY
SPIB, sequence (Q01892 whole entry): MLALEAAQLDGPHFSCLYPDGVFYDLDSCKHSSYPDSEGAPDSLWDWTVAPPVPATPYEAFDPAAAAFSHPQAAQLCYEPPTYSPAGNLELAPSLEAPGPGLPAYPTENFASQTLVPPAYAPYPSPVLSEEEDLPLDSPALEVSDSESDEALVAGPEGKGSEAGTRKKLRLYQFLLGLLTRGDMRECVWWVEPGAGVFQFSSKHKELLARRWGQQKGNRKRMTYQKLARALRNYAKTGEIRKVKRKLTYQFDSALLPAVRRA
ETV5, sequence (P41161 whole entry): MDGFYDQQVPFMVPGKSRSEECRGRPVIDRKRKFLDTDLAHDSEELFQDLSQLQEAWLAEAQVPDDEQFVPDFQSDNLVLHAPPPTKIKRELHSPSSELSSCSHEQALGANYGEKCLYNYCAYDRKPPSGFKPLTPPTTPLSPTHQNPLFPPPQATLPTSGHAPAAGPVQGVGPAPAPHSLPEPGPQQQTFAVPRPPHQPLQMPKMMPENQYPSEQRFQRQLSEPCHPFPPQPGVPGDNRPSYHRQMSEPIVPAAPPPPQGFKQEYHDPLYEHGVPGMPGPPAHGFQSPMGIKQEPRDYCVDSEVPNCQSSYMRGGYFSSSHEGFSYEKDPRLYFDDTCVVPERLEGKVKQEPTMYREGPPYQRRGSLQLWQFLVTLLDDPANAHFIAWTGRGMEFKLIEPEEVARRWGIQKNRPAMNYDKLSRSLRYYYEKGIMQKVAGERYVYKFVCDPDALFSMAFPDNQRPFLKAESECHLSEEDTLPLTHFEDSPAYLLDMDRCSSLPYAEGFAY
CRX, sequence (O43186 whole entry): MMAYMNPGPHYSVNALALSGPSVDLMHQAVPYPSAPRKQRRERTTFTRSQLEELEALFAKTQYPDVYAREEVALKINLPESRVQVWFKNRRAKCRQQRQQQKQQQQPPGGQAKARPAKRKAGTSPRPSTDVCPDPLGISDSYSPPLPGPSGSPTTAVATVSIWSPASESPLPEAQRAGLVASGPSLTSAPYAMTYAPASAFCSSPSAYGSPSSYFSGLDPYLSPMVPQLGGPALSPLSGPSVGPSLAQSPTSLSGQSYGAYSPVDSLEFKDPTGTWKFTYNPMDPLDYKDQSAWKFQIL
HSF1, sequence (Q00613 whole entry): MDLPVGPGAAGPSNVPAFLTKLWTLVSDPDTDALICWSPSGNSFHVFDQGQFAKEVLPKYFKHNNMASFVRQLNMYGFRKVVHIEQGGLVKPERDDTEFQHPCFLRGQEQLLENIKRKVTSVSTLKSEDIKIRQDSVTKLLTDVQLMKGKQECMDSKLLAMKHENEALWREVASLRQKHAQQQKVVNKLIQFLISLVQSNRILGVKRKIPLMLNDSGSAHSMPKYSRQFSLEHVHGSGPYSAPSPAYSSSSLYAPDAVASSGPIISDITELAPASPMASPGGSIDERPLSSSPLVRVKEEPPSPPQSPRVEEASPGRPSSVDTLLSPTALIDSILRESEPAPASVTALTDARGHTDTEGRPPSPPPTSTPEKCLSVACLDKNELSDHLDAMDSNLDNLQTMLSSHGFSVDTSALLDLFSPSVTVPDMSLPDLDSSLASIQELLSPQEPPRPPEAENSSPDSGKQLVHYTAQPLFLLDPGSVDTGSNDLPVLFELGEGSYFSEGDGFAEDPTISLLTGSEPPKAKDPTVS
ELF4, sequence (Q99607 whole entry): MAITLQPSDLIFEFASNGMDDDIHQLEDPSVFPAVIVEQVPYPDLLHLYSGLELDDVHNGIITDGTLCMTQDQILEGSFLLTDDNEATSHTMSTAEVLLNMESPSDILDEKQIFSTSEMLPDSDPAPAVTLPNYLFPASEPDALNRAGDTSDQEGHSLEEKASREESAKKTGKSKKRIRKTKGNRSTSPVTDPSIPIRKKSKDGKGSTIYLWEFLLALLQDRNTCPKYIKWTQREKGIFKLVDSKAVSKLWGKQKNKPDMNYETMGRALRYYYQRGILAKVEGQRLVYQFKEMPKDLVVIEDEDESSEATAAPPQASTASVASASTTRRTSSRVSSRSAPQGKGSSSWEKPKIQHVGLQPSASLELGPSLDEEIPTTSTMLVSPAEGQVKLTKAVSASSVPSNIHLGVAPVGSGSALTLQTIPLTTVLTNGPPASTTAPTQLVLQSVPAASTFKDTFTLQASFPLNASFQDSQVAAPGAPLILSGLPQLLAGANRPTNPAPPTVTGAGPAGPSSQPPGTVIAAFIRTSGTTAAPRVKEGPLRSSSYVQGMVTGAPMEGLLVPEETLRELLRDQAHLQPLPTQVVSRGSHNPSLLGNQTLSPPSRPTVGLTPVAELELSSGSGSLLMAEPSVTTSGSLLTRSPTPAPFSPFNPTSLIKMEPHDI
ELF1, sequence (P32519 whole entry): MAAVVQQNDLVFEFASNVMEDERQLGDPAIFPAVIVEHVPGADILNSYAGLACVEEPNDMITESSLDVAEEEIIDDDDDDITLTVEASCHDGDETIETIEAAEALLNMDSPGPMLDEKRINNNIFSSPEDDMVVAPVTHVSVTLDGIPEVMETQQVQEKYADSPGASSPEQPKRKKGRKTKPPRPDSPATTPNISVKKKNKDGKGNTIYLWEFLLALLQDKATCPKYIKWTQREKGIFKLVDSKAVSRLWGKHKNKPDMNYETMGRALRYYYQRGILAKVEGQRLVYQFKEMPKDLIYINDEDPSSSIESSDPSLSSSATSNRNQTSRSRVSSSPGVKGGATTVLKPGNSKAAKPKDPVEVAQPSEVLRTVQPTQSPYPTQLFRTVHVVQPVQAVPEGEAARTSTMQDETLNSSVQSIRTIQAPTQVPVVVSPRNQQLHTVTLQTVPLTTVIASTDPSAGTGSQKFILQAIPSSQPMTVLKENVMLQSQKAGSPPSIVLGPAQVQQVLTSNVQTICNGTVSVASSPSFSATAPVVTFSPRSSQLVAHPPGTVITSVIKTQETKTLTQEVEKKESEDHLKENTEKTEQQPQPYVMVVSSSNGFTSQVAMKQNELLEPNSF

CATCCC
binding signal (FLI1): 1.39 fold enrichment (6-mer frequency, TF over GST control) | binding signal (ELK1): 1.22 fold enrichment (6-mer frequency, TF over GST control) | binding signal (GABPA): 1.24 fold enrichment (6-mer frequency, TF over GST control) | binding signal (ERG): 1.29 fold enrichment (6-mer frequency, TF over GST control) | binding signal (ELF1): 1.29 fold enrichment (6-mer frequency, TF over GST control) | binding signal (EHF): 1.29 fold enrichment (6-mer frequency, TF over GST control) | binding signal (SPI1): 1.25 fold enrichment (6-mer frequency, TF over GST control) | binding signal (SPIB): 1.26 fold enrichment (6-mer frequency, TF over GST control) | binding signal (ELK3): 1.24 fold enrichment (6-mer frequency, TF over GST control) | binding signal (FEV): 1.18 fold enrichment (6-mer frequency, TF over GST control) | binding signal (ETV5): 1.31 fold enrichment (6-mer frequency, TF over GST control) | binding signal (HSF1): 1.05 fold enrichment (6-mer frequency, TF over GST control) | binding signal (SPIC): 1.3 fold enrichment (6-mer frequency, TF over GST control) | binding signal (ELF4): 1.22 fold enrichment (6-mer frequency, TF over GST control) | binding signal (ELK4): 1.22 fold enrichment (6-mer frequency, TF over GST control) | binding signal (ETV2): 1.15 fold enrichment (6-mer frequency, TF over GST control) | binding signal (ELF3): 1.27 fold enrichment (6-mer frequency, TF over GST control) | binding signal (CRX): 1.05 fold enrichment (6-mer frequency, TF over GST control) | binding signal (ETV1): 1.16 fold enrichment (6-mer frequency, TF over GST control)
